Measurements published in PubChem BioAssay AID1030 (National Center for Advancing Translational Sciences (NCATS), 2008).
Out of some 220,000 compounds screened, about 16,000 (7.3%) were called active. Roughly 25% stayed inconclusive and do not appear here. Calls follow the shape of the dose curve; as a rule, active = well fitted inhibition curve with a large enough effect (not every such curve was filed as active); inconclusive = small, poorly fitted or top-dose-only effect, or another doubt; inactive = no such curve, though single readings can be large or run the other way. The list comes from a sample in which actives are over-represented; it also holds similar structures and randomly drawn compounds.

Each molecule was assayed against Aldehyde dehydrogenase 1A1 (Homo sapiens) (UniProt P00352) (assay: qHTS Assay for Inhibitors of Aldehyde Dehydrogenase 1 (ALDH1A1)). Details: Purified ALDH1A1, NADH fluorescence, propionaldehyde substrate; series mostly up to 75.3 µM; activity, negative = inhibition: at the top concentration.
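For activity, negative = inhibition in this document: plate controls were no enzyme wells and a reference inhibitor.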
Potency is read from the fitted curve at half-maximal effect.

Sequence of Aldehyde dehydrogenase 1A1 (Homo sapiens) (P00352 whole entry, looked up): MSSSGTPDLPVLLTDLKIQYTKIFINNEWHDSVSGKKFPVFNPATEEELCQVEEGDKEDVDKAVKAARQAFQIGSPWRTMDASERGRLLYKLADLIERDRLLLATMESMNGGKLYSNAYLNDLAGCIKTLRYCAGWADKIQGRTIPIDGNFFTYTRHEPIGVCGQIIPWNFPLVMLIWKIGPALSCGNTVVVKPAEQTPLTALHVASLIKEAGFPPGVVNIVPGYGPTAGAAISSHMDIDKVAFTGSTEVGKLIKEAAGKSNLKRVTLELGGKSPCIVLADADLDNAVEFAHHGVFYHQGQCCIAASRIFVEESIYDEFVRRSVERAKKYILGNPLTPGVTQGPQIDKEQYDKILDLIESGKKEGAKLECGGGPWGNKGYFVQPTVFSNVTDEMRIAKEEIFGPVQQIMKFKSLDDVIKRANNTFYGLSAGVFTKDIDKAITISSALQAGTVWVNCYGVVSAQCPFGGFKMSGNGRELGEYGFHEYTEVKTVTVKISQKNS

Compound	activity, negative = inhibition	Potency
O=C(CSc1ncnc2c1nnn2Cc1ccc(F)cc1)NC1CCCC1	5.38% (inactive)	
CCN(C(=O)COC(=O)/C=C/c1nc2ccccc2s1)C1CCS(=O)(=O)C1 (centres undefined)	-11.6% (inactive)	
COC(=O)C(CC(=O)Nc1cc(C)ccc1C)Nc1ccccc1OC (centres undefined)	4.82% (inactive)	
Cc1ccc(SC(CC(=O)c2ccc(C(C)(C)C)cc2)C(=O)O)cc1 (centres undefined)		0.199 µM (active)
COc1ccc(OC)c(Cc2nnc(CCC(=O)NC3CCCC3)o2)c1	-0.804% (inactive)	
C/C(=N/OC(=O)c1cccc(C(F)(F)F)c1)c1cnccn1	9.46% (inactive)	
COC(=O)c1cccnc1NC(=S)NC(C)C	1.85% (inactive)	
Cc1ccc(-c2cccc([C@H]3[C@@H]4C=CC[C@@H](C)[C@@H]4C(=O)N3Cc3ccccc3)c2)cc1	7.38% (inactive)	
O=c1[nH][nH]c(=O)c2cc(N3CCCC3)ccc12	-1.14% (inactive)	
COc1ccc(C(F)(F)F)cc1N/C=C\c1nnnn1-c1ccc(C)cc1		25.1 µM (active)
Cc1cccc(N2CCN(c3ccc(C(N)=O)cc3[N+](=O)[O-])CC2)c1C	-1.28% (inactive)	
CCC(C)NC(=O)c1nn(C)c(=O)c2ccccc12 (centres undefined)	5.8% (inactive)	
CCC1S/C(=N/N=C/c2ccco2)NC1=O (centres undefined)	-11.9% (inactive)	
CC(=O)Nc1ccc(NC(=O)COc2ccc(S(=O)(=O)NC(C)c3ccccc3)cc2)cc1 (centres undefined)	7.35% (inactive)	
NC1CCN(O)C1=O (centres undefined)	-6.54% (inactive)	
CN(CC(=O)Nc1ccccc1[N+](=O)[O-])Cc1ccc(Br)cc1	-5.4% (inactive)	
Fc1ccc(OCc2nn3c(Cn4nnc5ccccc54)nnc3s2)cc1		22.4 µM (active)
Cc1cc2c(cc1C)NC(c1ccccn1)C1=C(CC(C)(C)CC1=O)N2 (centres undefined)		14.1 µM (active)
CCOc1ccc(NC(=O)CN(C)CC(=O)NC(C)c2ccccc2)cc1OCC (centres undefined)	-0.197% (inactive)	
CC(=O)c1c(C)[nH]c(C(=O)OCC(=O)Nc2cc(S(=O)(=O)N3CCCCC3)ccc2C)c1C	5.1% (inactive)	
O=S(=O)(NCCc1ccc(F)cc1)c1cccc2cccnc12	-5.69% (inactive)	
Cc1cc([N+](=O)[O-])nn1Cc1ccc(F)cc1	-5.09% (inactive)	
Cc1ccc(C(=O)O)cc1N1C(=O)CCCC1=O	14% (inactive)	
O=C(CCNC(=O)c1ccc([N+](=O)[O-])cc1)Nc1ccccc1N1CCOCC1	0.402% (inactive)	
NS(=O)(=O)c1ccc(NC(=O)COC(=O)CCc2c[nH]c3ccccc23)cc1	-1.24% (inactive)	
CC(=O)c1ccc(OCCN2CCOCC2)cc1		25.1 µM (active)
C=C(C)Cn1c(N2CCN(CC)CC2)nc2c1c(=O)[nH]c(=O)n2C	-2.67% (inactive)	
COC(=O)C(NC(=O)c1ccc(OC)cc1)(Nc1ncc(S(=O)(=O)c2ccc([N+](=O)[O-])cc2)s1)C(F)(F)F (centres undefined)	-8.58% (inactive)	
Cc1[nH]c2ccccc2c1C(=O)COC(=O)C(C)C	-0.515% (inactive)	
